Experimental data as given in PubChem BioAssay AID1347416 (National Center for Advancing Translational Sciences (NCATS), 2020).
Among all 4,100 compounds or so, about 1,600 (39%) were called active. Not shown: some 25% with an inconclusive outcome. The list shows a part of the results. A number with no mark means an inactive call. Calls come from the whole dose curve; as a rule, active = well fitted inhibition curve with a large enough effect; inconclusive = small, poorly fitted or top-dose-only effect; inactive = no such curve, though single readings can be large or run the other way.

Assay: qHTS Validation assay for Inhibitors of Plasmodium falciparum Dd2 growth in vitro; note: nearly all actives have a fitted effect of over 70% in size
Conditions: P. falciparum Dd2 in RBCs, SYBR Green growth, 72 h; series mostly up to 28.7 µM; activity change, negative = inhibition: at the top concentration
Procedure, shortened: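 P. falciparum Dd2-infected red blood cells (2.5% hematocrit, 0.3% parasitemia) grown 72 h at 37 °C under 5% O2 with compounds in a titration, 29 uM to 0.5 nM final. Growth read as SYBR Green-1 fluorescence after ~16 h lysis; artesunate 300 nM as positive control.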
% is set by controls: 0 for no effect and ±100 for the full control effect; potency is the fitted concentration of half-maximal effect.

Row | Compound | Potency | activity change, negative = inhibition
1 | CCOC(=O)c1cccc(NC(=O)Cn2ncc3c4ccccc4n(Cc4ccccc4)c3c2=O)c1 |  | -0.944%
2 | O=C1CC2CCCC(C1)N2C(=O)c1ccc(C(F)(F)F)cc1 |  | 35.6% [at 43.1 µM]
3 | CCOc1ccc(Nc2nc(NCC3CCCO3)c3ccccc3n2)cc1 (stereo not drawn) | 1.88 µM (active) | 
4 | CC(C)(C)n1[nH]c2c3c(ccc2c1=O)C(=O)c1ccccc1C3=O | 4.73 µM (active) | 
5 | CCCn1nnc(NC(=S)NC(=O)Cc2ccccc2)n1 |  | -1.06%
6 | O=C(NC1CCCc2c1[nH]c1ccccc21)c1ccccc1 (stereo not drawn) |  | 6.14%
7 | CN(C)c1ccc(C(=O)N[C@H]2CO[C@H]3[C@@H]2OC[C@@H]3n2cc(COc3ccccc3)nn2)cc1 |  | 48%
8 | CCN(CC)CCNC(=O)C12CCCC=C1N(Cc1ccccc1)C(=O)CC2 (stereo not drawn) | 8.41 µM (active) | 
9 | Cc1cc(OC(C)C(=O)NCCc2c[nH]c3ccccc23)c2c(C)cc(=O)oc2c1 (stereo not drawn) | 2.66 µM (active) | 
10 | CCOc1ccc(C(=O)Nc2cccc(-c3nnc4n3CCCC4)c2)cc1 |  | -14.3%
11 | COc1nc2ccccc2nc1CCC(=O)N[C@H]1COC[C@H]1Cc1cc(C)no1 |  | 41.7%
12 | CCc1nnc(NC(=O)c2cc(Cl)ccn2)s1 |  | 197%
13 | COc1cccc(NC(=S)N2CCN(S(=O)(=O)c3ccc(F)cc3)CC2)c1 | 2.66 µM (active) | 
14 | Cc1noc(C)c1CCC(=O)NC1CCc2nn(CC3CC3)c(=O)n2CC1 (stereo not drawn) |  | 14.8%
15 | Fc1ccc(-c2csc3ncnc(Cl)c23)cc1 | 3.35 µM (active) | 
16 | O=C(C1=C[C@H](c2csc3ccccc23)C[C@H](OCCCCO)O1)N1CCN(Cc2ccc3c(c2)OCO3)CC1 | 13.3 µM (active) | 
17 | COc1ccc(CNC(=O)CCCn2c(=O)c3cccn3c3ccc(F)cc32)cc1OC |  | -21.9%
18 | Cc1ccsc1CN1CCCN(S(=O)(=O)c2ccccc2)CCC(=O)NCC1 |  | -23.3%
19 | CC(C)C[C@H]1NC(=O)[C@@H]2C[C@@H](NC(=O)CS(=O)(=O)c3ccccc3)CCN2C1=O |  | 48.1% [at 43.1 µM]
20 | CN(C)CCNC(=O)c1ccc2c(c1)N(Cc1c(F)cccc1Cl)C(=O)c1ccccc1S2 | 2.11 µM (active) | 
21 | COc1ccc(-c2cn(CCc3c[nH]c4ccccc34)nn2)cc1 |  | 15%
22 | COc1ccc(-n2nc3ccc(N)cc3n2)cc1Cl |  | -26.8%
23 | Cc1nn2c3c(cnc2c1-c1ccccc1)C(=O)CC(c1ccco1)C3 (stereo not drawn) | 9.44 µM (active) | 
24 | O=c1nc2ccccn2c2ccc(S(=O)(=O)N3CCCCC3)cc12 |  | -7.23%
25 | CC(C(=O)NC1CCCC1)N1CCN(S(=O)(=O)c2ccc(C(C)(C)C)cc2)CC1 (stereo not drawn) | 8.41 µM (active) | 

Row | Compound | Potency | activity change, negative = inhibition
26 | CCOC(=O)c1c(CN2CCN(CCO)CC2)n(-c2ccccc2)c2cc(Br)c(O)cc12 | 5.96 µM (active) | 
27 | CCc1ccc(CNC(=O)C2CCN(c3cc(C(F)(F)F)nc(C)n3)CC2)cc1 |  | 0.317%
28 | Cc1c(Cl)cccc1Nc1nn2c(=O)c3ccc(C(=O)N(C)Cc4ccccc4)cc3nc2s1 | 16.8 µM (active) | 
29 | O[C@@H]1CC(CNCc2cccc(Cl)c2)(COc2ccccc2)C[C@@H]1O (stereo partly drawn) | 3.85 µM (active) | 
30 | CCc1ccc(OCC(=O)N(Cc2ccc(C(C)C)cc2)C2CCS(=O)(=O)C2)cc1 (stereo not drawn) |  | -21.5%
31 | O=C(NCCN1CCCCC1)c1ccc(-c2nnc3ccc(NC(=O)C4CCC4)cn23)cc1 | 13.3 µM (active) | 
32 | Cc1oc2ccc(O)c(CN(C)Cc3ccccc3)c2c1C(=O)Nc1ccccc1 | 2.37 µM (active) | 
33 | Cc1noc(C)c1-c1cc2cc(CN(C)C)oc2c(NCCOc2ccccc2)n1 | 15.3 µM (active) | 
34 | O=[S+]1([O-])NCC2(CCCN(Cc3ccc(OC(F)(F)F)cc3)C2)Nc2ccccc21 (stereo not drawn) |  | -25.2%
35 | Cc1ccc2oc(-c3cccc(NC(=O)c4cccc5c(Cl)cccc45)c3)nc2c1 |  | 31.7%
36 | CCOc1ccc(NC(=O)c2ccc(-c3nnc4ccc(NC(=O)C5CC5)cn34)cc2)cc1 | 2.99 µM (active) | 
37 | COc1cc(Br)c(C(C)NC(=O)c2cccc(Br)c2)cc1OC (stereo not drawn) | 2.11 µM (active) | 
38 | COC(=O)[C@@H]1Cc2c([nH]c3ccccc23)[C@H]2C[C@H](N3CCCCC3)C[C@@H](c3ccccc3F)N21 | 5.96 µM (active) | 
39 | COc1cc(F)ccc1-c1nc(-c2c(C)noc2C)cc2[nH]c(C)cc12 |  | -24.1% [at 43.1 µM]
40 | COc1ccc(-c2noc([C@@H]3CCCN3C(=O)Cc3ccccc3Cl)n2)cc1 |  | -6.35%
41 | CCC(=O)N1CCc2cc(Br)cc(S(=O)(=O)N3CCCCC3CC)c21 (stereo not drawn) | 1.06 µM (active) | 
42 | CCn1c2c(c(=N)c3ccccc31)CCC2 | 6.68 µM (active) | 
43 | Cc1ncsc1CN1CCCN(Cc2ccncc2)C(c2ccccc2)CC(=O)NCC1 (stereo not drawn) | 8.41 µM (active) | 
44 | COc1ccc(Nc2ccccc2NC(=O)c2ccccc2Br)cc1 | 5.96 µM (active) | 
45 | Cc1ccc2nc(-c3ccc(Cl)c(NC(=O)c4cccnc4)c3)oc2c1 |  | 2.58%
46 | CCC(=O)N1CCCCCCN(C)C(=O)[C@@H]2CCC[C@@H]21 |  | 9.66%
47 | COc1ccc(NC(=O)O[C@@H]2CC[C@]3(C)C(CC[C@@H](O)[C@H]3CC(=O)NCc3ccccc3OC)[C@]2(C)CO)cc1 (stereo partly drawn) | 6.68 µM (active) | 
48 | CCOC(=O)c1nnn(-c2nonc2-n2cccc2)c1CN1CCCCC1 | 7.5 µM (active) | 
49 | CCOc1ccccc1NC(C)C(=O)Nc1cc(C(F)(F)F)ccc1N1CCOCC1 (stereo not drawn) | 2.66 µM (active) | 
50 | Cc1cccc(-c2cc(C3CCN(S(=O)(=O)c4cccc(C#N)c4)CC3)[nH]n2)c1 | 15 µM (active) | 

Row | Compound | Potency | activity change, negative = inhibition
51 | COc1ccccc1Nc1c2c(nc3ccc(NC(=O)/C=C/c4cccc(OC)c4OC)cc13)CCCC2 | 5.96 µM (active) | 
52 | O=C(NCCCn1cccn1)C1Cn2cccc2C(=O)N1Cc1ccccc1 (stereo not drawn) |  | 2.79%
53 | Cn1cnnc1-c1nn(C)c2c1CN(C(=O)c1cc3ccccc3[nH]1)CC2 |  | -20.5%
54 | Cc1cn2nc(-c3nc(C4CCCN(C(=O)Cc5ccsc5)C4)no3)cc2c(=O)[nH]1 (stereo not drawn) |  | 2.56%
55 | COC(=O)COc1ccc(-c2nccc(-c3ccccn3)n2)cc1 |  | 40%
56 | COc1cc(Cl)c(C)cc1NC(C)C(=O)Nc1cc(C(F)(F)F)ccc1N1CCOCC1 (stereo not drawn) | 0.422 µM (active) | 
57 | Cn1c(=O)oc2cc(S(=O)(=O)CCC(=O)N3CCN(c4ccccc4F)CC3)ccc21 |  | 37.6%
58 | Cc1ccoc1C(=O)N1C[C@@H](COCC2CC2)[C@H](c2ccncc2)C1 |  | 0%
59 | COc1ccc(-n2c(-c3ccc(Br)cc3)c[n+]3c2CCc2ccccc2-3)cc1 | 4.22 µM (active) | 
60 | CCCC1=Nc2cc(C(=O)NCCCN3CCCCC3CC)ccc2Sc2ccc(C)cc21 (stereo not drawn) | 9.44 µM (active) | 
61 | CCOC(=O)c1noc2nc(C)n(CC(=O)NC(C)CC)c(=O)c12 (stereo not drawn) |  | 15.7%
62 | COC(=O)c1ccc2nc(C)cc(Nc3ccc(O)cc3)c2c1 | 9.44 µM (active) | 
63 | O=C(N/N=C(\c1ccccc1)c1cccnc1)c1cccc(F)c1 | 4.22 µM (active) | 
64 | CCc1ccc(CNC(=O)c2cc3cc4ccc(OC)cc4nc3o2)cc1 |  | 12.9%
65 | O=C(NC1CCCN(c2cc(-c3ccc(Cl)cc3)[nH]n2)C1)c1ccc(Br)o1 (stereo not drawn) |  | -27.2%
66 | COc1ccc(/C=C\c2onc(C)c2S(=O)(=O)N2CCC(C(=O)Nc3ccc(C)cc3C)CC2)cc1 | 0.842 µM (active) | 
67 | CC(C)(C)Nc1nc(NC(C)(C)C)nc(-n2ccnc2)n1 | 4.73 µM (active) | 
68 | COc1ccc(CC(=O)NCc2ccccn2)cc1OC | 7.5 µM (active) | 
69 | COc1ccc(CN2CCC(CO)(CCCc3ccccc3)CC2)c(Cl)c1OC | 8.41 µM (active) | 
70 | COCC(=O)N[C@H]1C[C@@H](CO)N(Cc2cn[nH]c2-c2ccccc2)C1 |  | 9.64%
71 | COCCN1Cc2ccc(NCC(C)C)nc2C(C)(C(=O)Nc2ccncc2)C1 (stereo not drawn) | 21.7 µM (active) | 
72 | CN(CC1(C)CCOCC1)C(=O)c1ccco1 |  | 4.08%
73 | CC1(CNc2ccccc2)COc2ccc(C(=O)NCc3ccc(F)cc3)cc2N1 (stereo not drawn) |  | -5.85% [at 43.1 µM]
74 | CCC(=O)C1=C(c2ccccc2)N(C(=O)CC)n2c(nnc2-c2ccccc2)S1 | 5.96 µM (active) | 
75 | CCCc1noc(-c2ccn3c(CNC(=O)c4cccc(Cl)c4)nnc3c2)n1 |  | -6.54%

Row | Compound | Potency | activity change, negative = inhibition
76 | COc1ccc2c(C)c(C(=O)N3CC(Oc4c(C)cccc4C)C3)oc2c1 |  | 41.8%
77 | COc1ccc(N(CC(=O)NCc2ccncc2)S(=O)(=O)c2ccc(C)c([N+](=O)[O-])c2)cc1 |  | 24.8%
78 | Cc1ccc(NC(=O)c2ccc(NCCCN3CCC(C)CC3)c([N+](=O)[O-])c2)cc1F | 6.68 µM (active) | 
79 | Cc1cc(C(C)c2ccccc2)c(O)c(CN2CCOCC2)c1C (stereo not drawn) | 2.99 µM (active) | 
80 | Cc1ccc(OC2(C(=O)NC(C)c3nn[nH]n3)CCNCC2)cc1 (stereo not drawn) |  | 22.1%
81 | Cc1noc(C)c1-c1cc2cc(CN(C)C)oc2c(Nc2cccnc2)n1 | 12.2 µM (active) | 
82 | Brc1ccc(-c2ccnc3nc(-c4cccs4)nn23)s1 |  | -16.3%
83 | Clc1cnccc1CN1CC(CNc2ccccc2)C2(C1)CN(c1ccccc1)C2 (stereo not drawn) | 13.7 µM (active) | 
84 | COc1cc(-c2nc(-c3c(C)noc3C)cc3c2cc(C)n3CCN(C)C)ccn1 | 17.2 µM (active) | 
85 | O=c1c2c([nH]c3ccccc13)CCCC2 | 6.68 µM (active) | 
86 | O=C(CCl)Nc1cccc(-c2cnc3ccccc3n2)c1 | 6.68 µM (active) | 
87 | O=C(/C=C/c1ccccc1)Nc1cccc(C(=O)O)c1 |  | 36.5%
88 | CCOC(=O)c1c(CN(CC)CC)n(C)c2cc(Br)c(O)cc12 | 9.44 µM (active) | 
89 | CN(C)S(=O)(=O)N1CCCC(Cn2c(C3CC3)nc3cccnc32)C1 (stereo not drawn) |  | 34.5%
90 | Cn1cccc1C(=O)N1CC[C@H](NC(=O)Nc2ccc(F)cc2F)[C@H]1C(=O)N[C@H](Cc1ccccc1)C(N)=O |  | 35.9%
91 | Cc1ccc(Oc2c(C(F)(F)F)oc3c(CN4CCC(C)CC4)c(O)ccc3c2=O)cc1 | 1.68 µM (active) | 
92 | NC(=O)c1ccccc1OCC(=O)N1CC(CNC(=O)Nc2ccccc2)C2(C1)CN(c1ccccc1)C2 (stereo not drawn) |  | -14.4%
93 | COc1ccc(C2=C(Nc3ccccc3)c3ccccc3C2=O)cc1 | 9.44 µM (active) | 
94 | Cc1cc(Oc2c(C(F)(F)F)oc3c(CN4CCC(C)CC4)c(O)ccc3c2=O)cc(C)c1Cl | 0.75 µM (active) | 
95 | Cc1cccc(-c2ccc3c(c2)C(=O)N2C[C@H](O)C[C@H]2C(=O)N3)c1C |  | 43.2% [at 43.1 µM]
96 | COc1ccc(C2=NOC3(CCN([S+](=O)([O-])c4cccc(OC)c4)C3)C2)cc1 (stereo not drawn) |  | 7.53%
97 | COc1cc2nc(NCCc3cccc(C)c3)n3nc(-c4ccccc4)nc3c2cc1OC | 0.842 µM (active) | 
98 | CCCn1c(C)cnc1CC1CCN(S(=O)(=O)c2ccc3c(c2)CCC3)C1 (stereo not drawn) | 9.44 µM (active) | 
